Results: PubChem BioAssay (Tox21)
Values joined by “and” are separate entries in the source; they are usually repeats but may differ in a detail not shown here. Equal entries are not always repeated. Inconclusive results are not listed. The source holds several records for some structures; these can differ, active in one and inactive in another. Active and inactive are the calls of the source. The call rests on the fitted dose curve; in most records, active means well fitted curve in the direction sought with a large enough effect in the repeat runs; inconclusive means weak or mixed curves; inactive means no such curve, though single readings can be large; an effect the other way counts as inactive or inconclusive.

Key:
[1] = Human pregnane X receptor (PXR) small molecule agonists, qHTS cell viability counter screen (AID 1346977); further: nearly all actives have a fitted effect of over 50% in size; further: potency means the concentration at half of the fitted maximal effect
Procedure, shortened: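 PXR-Luc HepG2, 2,000 cells/well, 5% charcoal-stripped FBS; 5hr settle; cpd 24hr, 37C/5% CO2; CellTiter-Fluor at 23hr, read 1hr later (fluorescence).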

[2] = Caspase-3/7 induction in HepG2 cells by small molecules, qHTS assay (AID 1346978); further: nearly all actives have a fitted effect of over 15% in size; further: potency means the concentration at half of the fitted maximal effect
Procedure, shortened: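 Caspase-3/7 induction was measured by Caspase-Glo 3/7 luminescence (30 min, room temperature) after a 17 hr compound exposure of wild-type HepG2 cells seeded at 2,000 per well and pre-incubated 5 hr.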

[3] = Caspase-3/7 induction in CHO-K1 cells by small molecules, qHTS cell viability counter screen (AID 1346979); further: nearly all actives have a fitted effect of over 35% in size; further: potency means the concentration at half of the fitted maximal effect
Procedure, shortened: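 Cells (CHO-K1, wild type) are plated at 1,500 per well and incubated 5hr. Test compounds in DMSO are then pinned in, followed by 16hr at 37C and 5% CO2. Viability is read by CellTiter-Fluor fluorescence after 1hr.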

[4] = Caspase-3/7 induction in CHO-K1 cells by small molecules, qHTS assay (AID 1346980); further: nearly all actives have a fitted effect of over 15% in size; further: potency means the concentration at half of the fitted maximal effect
Procedure, shortened: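 Luminescent Caspase-Glo 3/7 read (30min, room temperature) quantified apoptosis induction. Cells were wild-type CHO-K1, treated with compound for 17hr at 37 C and 5% CO2.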

[5] = Caspase-3/7 induction in HepG2 cells by small molecules, qHTS cell viability counter screen (AID 1346981); further: nearly all actives have a fitted effect of over 30% in size; further: potency means the concentration at half of the fitted maximal effect; on activity change, negative = cytotoxicity: series mostly up to about 92 µM
Procedure, shortened: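 Multiplexed with the caspase-3/7 assay: HepG2 cells, 16 hr compound treatment, CellTiter-Fluor viability detection by fluorescence.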

[6] = target: Nuclear receptor subfamily 1 group I member 2 (Homo sapiens) (UniProt O75469); experiment: Human pregnane X receptor (PXR) small molecule agonists, qHTS assay (AID 1346982); further: nearly all actives have a fitted effect of over 35% in size; further: potency means the concentration at half of the fitted maximal effect
Procedure, shortened: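 We seeded PXR-Luc HepG2 cells in assay medium containing 5% charcoal-stripped FBS, added compounds 5 hr later, incubated 24 hr, and read luminescence with ONE-Glo reagent.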

[7] = target: Nuclear receptor subfamily 1 group I member 2 (Rattus norvegicus) (UniProt Q9R1A7); experiment: Rat pregnane X receptor (rPXR) activation by small molecules, qHTS assay (AID 1346983); details: rPXR luciferase reporter cells, One-Glo luminescence, 24 h; stronger effect = higher value; further: nearly all actives have a fitted effect of over 20% in size
Procedure, shortened: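 Luminescent readout (One-Glo luciferase, 30 min room temperature) followed 24 hr compound treatment at 37 C of rPXR cells plated 2,000 per well and preincubated 5hr; qHTS format with compounds delivered in DMSO.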

[8] = target: Nuclear receptor subfamily 1 group I member 2 (Homo sapiens) (UniProt O75469); experiment: Human pregnane X receptor (PXR) activation by small molecules, qHTS assay (AID 1346985); further: nearly all actives have a fitted effect of over 40% in size
Procedure, shortened: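 DPX-2 cells (HepG2 co-transfected with a PXR response element and a CYP3A4-promoter luciferase construct) were seeded at 2,000 per well, rested 5 hr at 37C, then exposed to DMSO-dissolved compounds for 24 hr. Activation was read as luciferase luminescence.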

[9] = target: Cytochrome P450 2D6 (Homo sapiens) (UniProt P10635); experiment: Cytochrome P450 Family 2 Subfamily D Member 6 (CYP2D6) small molecule antagonists: luciferase reporter qHTS assay (AID 1671196); further: nearly all actives have a fitted effect of over 50% in size; further: potency means the concentration at half of the fitted maximal effect; on activity change, negative = inhibition: series mostly up to about 120 µM
Procedure, shortened: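 Luminescence (RLU), read 20 min after detection reagent, indicated CYP2D6 conversion of proluciferin to luciferin during a 1 h NADPH-dependent reaction at room temperature.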

[10] = target: Cytochrome P450 2C19 (Homo sapiens) (UniProt P33261); experiment: Cytochrome P450 Family 2 Subfamily C Member 19 (CYP2C19) small molecule antagonists: luciferase reporter qHTS assay (AID 1671197); further: nearly all actives have a fitted effect of over 65% in size; further: potency means the concentration at half of the fitted maximal effect; on activity change, negative = inhibition: series mostly up to about 120 µM
Procedure, shortened: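 CYP2C19 P450-Glo, 1536-well qHTS. Cpd + enzyme/proluciferin substrate 10 min RT; + NADPH regen, 37C 1 h; stop with luciferin detection reagent, 20 min RT, luminescence (RLU). Pos ctrl ketoconazole.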

[11] = target: Cytochrome P450 1A2 (Homo sapiens) (UniProt P05177); experiment: Cytochrome P450 Family 1 Subfamily A Member 2 (CYP1A2) small molecule antagonists: luciferase reporter qHTS assay (AID 1671199); further: nearly all actives have a fitted effect of over 50% in size; further: potency means the concentration at half of the fitted maximal effect; on activity change, negative = inhibition: series mostly up to about 120 µM
Procedure, shortened: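 CYP1A2 turnover of a luminogenic substrate was quantified after 1 h with NADPH regeneration at room temperature. Furafylline served as positive control.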

[12] = target: Voltage-gated inwardly rectifying potassium channel KCNH2 (Homo sapiens) (UniProt Q12809); experiment: Human Ether-a-go-go-Related Gene (hERG) channel small molecule antagonists: fluorescence cell-based qHTS assay (AID 1671200);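 further: hERG-expressing U2OS cells given a thallium stimulus after FluxOR II dye loading; series mostly up to about 77 µM; nearly all actives have a fitted effect of over 50% in size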
Procedure, shortened: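 Channel function was assessed by thallium flux. Cells seeded the previous day and kept at 37 C took up FluxOR II dye over 1 h in the dark at room temperature, then sat another 10 min before stimulation.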

[13] = target: Cytochrome P450 3A4 (Homo sapiens) (UniProt P08684); experiment: Cytochrome P450 Family 3 Subfamily A Member 4 (CYP3A4) small molecule antagonists: luciferase reporter qHTS assay (AID 1671201); further: nearly all actives have a fitted effect of over 50% in size; further: potency means the concentration at half of the fitted maximal effect; on activity change, negative = inhibition: series mostly up to about 120 µM
Procedure, shortened: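 Compounds in DMSO were pin-transferred onto CYP3A4 enzyme-substrate mix and held 10 min at room temperature. NADPH regenerating solution started the reaction for 1 h; luciferin detection reagent stopped it, and luminescence was read after 20 min.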

[14] = target: Cytochrome P450 2C9 (Homo sapiens) (UniProt P11712); experiment: Cytochrome P450 Family 2 Subfamily C Member 9 (CYP2C9) small molecule antagonists: luciferase reporter qHTS assay (AID 1671198); further: nearly all actives have a fitted effect of over 50% in size; further: potency means the concentration at half of the fitted maximal effect; on activity change, negative = inhibition: series mostly up to about 120 µM
Procedure, shortened: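 Enzyme-substrate mix preincubated with compound 10 min at room temperature; reaction started with NADPH regeneration solution, 1 h 37C. Luminescent luciferin product read after 20 min detection reagent.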
On the % scale 0 is the no-effect control and ±100 the full control effect.

Chain of Cytochrome P450 2C19 (Homo sapiens) (P33261 whole entry, looked up): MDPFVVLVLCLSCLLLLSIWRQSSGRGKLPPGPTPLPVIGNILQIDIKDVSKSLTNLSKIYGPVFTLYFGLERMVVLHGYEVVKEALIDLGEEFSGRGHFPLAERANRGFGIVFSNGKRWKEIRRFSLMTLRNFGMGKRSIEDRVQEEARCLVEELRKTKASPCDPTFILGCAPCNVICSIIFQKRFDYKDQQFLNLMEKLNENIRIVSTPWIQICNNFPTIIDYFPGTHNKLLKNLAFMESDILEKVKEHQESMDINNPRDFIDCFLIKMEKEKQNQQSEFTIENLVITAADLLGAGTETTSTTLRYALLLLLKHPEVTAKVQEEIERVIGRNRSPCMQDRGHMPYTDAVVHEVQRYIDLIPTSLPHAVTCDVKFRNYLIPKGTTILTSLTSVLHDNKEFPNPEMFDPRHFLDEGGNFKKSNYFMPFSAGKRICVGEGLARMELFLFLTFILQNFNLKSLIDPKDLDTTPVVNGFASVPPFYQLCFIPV
Chain of Cytochrome P450 2C9 (Homo sapiens) (P11712 whole entry, looked up): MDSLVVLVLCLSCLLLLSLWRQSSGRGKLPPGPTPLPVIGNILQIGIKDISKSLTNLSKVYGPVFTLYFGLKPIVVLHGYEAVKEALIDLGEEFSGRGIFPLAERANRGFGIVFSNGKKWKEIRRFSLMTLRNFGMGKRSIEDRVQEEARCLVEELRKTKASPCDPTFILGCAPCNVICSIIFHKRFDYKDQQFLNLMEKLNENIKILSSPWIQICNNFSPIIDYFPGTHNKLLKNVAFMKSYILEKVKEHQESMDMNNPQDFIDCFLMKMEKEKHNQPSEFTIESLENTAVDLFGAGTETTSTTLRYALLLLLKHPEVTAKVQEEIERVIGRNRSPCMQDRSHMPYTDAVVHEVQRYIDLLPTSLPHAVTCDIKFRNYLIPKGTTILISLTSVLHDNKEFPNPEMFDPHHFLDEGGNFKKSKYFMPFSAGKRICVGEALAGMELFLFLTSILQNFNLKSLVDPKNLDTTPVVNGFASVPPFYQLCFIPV
Chain of Cytochrome P450 2D6 (Homo sapiens) (P10635 whole entry, looked up): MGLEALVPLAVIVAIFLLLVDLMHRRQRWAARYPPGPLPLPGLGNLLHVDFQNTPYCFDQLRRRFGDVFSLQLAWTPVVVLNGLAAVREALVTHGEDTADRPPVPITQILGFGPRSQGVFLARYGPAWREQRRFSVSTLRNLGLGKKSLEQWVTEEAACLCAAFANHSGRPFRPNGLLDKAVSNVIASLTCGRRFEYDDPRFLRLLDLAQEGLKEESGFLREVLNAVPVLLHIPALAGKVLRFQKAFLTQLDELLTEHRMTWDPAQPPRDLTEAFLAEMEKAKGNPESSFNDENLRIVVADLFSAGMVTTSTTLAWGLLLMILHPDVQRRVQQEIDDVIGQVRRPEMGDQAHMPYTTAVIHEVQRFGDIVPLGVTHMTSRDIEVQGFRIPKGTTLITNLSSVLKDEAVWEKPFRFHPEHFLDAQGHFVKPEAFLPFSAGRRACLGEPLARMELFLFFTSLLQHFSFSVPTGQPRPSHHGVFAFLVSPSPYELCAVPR
Chain of Nuclear receptor subfamily 1 group I member 2 (Homo sapiens) (O75469 whole entry, looked up): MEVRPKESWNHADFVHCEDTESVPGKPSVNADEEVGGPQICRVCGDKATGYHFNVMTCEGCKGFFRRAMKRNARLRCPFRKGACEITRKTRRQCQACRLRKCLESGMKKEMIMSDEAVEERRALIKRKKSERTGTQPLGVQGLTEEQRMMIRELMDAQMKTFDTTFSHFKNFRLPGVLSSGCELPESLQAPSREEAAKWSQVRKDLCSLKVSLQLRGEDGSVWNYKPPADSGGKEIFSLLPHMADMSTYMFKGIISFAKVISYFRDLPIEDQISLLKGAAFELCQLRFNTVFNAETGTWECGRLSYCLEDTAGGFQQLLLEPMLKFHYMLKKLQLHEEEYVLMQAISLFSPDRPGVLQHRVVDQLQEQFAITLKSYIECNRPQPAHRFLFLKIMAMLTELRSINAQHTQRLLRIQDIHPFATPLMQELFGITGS
Chain of Cytochrome P450 1A2 (Homo sapiens) (P05177 whole entry, looked up): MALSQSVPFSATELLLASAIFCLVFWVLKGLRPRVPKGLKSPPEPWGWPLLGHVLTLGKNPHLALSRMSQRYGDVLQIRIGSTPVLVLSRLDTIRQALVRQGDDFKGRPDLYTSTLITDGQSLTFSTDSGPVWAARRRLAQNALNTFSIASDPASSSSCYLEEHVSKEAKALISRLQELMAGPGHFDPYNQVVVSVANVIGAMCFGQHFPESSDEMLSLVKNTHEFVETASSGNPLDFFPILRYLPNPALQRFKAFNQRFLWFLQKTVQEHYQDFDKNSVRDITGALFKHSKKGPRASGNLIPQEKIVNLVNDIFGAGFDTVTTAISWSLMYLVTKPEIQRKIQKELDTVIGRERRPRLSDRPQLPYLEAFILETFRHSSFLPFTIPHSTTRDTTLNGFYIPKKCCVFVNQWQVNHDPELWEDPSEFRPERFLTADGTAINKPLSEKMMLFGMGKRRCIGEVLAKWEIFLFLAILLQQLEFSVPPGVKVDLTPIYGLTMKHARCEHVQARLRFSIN
Chain of Voltage-gated inwardly rectifying potassium channel KCNH2 (Homo sapiens) (Q12809 whole entry, looked up): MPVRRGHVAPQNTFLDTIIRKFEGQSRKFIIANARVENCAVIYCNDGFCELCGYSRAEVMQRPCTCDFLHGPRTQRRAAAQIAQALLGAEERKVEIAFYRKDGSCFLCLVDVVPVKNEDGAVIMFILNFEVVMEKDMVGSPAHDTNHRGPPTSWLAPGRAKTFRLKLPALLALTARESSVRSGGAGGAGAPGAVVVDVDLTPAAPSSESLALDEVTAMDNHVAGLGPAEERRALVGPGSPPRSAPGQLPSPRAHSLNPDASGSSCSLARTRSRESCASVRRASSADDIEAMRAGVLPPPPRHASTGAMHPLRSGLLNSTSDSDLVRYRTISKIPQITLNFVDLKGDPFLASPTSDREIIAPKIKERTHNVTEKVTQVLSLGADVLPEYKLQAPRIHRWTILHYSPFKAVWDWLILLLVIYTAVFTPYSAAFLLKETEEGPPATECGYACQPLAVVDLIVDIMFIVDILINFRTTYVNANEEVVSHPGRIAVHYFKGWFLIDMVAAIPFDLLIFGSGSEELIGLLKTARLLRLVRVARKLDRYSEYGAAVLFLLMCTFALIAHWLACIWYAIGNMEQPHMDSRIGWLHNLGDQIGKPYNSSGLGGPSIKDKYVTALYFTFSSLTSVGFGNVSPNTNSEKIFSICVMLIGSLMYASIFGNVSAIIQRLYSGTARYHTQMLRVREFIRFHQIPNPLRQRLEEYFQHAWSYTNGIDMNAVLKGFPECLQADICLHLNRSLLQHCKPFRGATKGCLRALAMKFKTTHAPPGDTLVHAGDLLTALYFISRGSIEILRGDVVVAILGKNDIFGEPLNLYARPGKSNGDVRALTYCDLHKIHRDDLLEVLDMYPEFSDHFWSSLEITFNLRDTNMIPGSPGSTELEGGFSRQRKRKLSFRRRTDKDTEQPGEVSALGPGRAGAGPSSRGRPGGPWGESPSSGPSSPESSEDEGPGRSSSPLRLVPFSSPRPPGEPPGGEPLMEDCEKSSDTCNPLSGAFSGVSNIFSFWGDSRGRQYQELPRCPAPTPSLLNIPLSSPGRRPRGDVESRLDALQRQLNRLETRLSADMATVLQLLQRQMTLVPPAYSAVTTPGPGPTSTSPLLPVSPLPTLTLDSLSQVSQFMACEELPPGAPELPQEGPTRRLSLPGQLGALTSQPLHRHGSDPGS
Chain of Cytochrome P450 3A4 (Homo sapiens) (P08684 whole entry, looked up): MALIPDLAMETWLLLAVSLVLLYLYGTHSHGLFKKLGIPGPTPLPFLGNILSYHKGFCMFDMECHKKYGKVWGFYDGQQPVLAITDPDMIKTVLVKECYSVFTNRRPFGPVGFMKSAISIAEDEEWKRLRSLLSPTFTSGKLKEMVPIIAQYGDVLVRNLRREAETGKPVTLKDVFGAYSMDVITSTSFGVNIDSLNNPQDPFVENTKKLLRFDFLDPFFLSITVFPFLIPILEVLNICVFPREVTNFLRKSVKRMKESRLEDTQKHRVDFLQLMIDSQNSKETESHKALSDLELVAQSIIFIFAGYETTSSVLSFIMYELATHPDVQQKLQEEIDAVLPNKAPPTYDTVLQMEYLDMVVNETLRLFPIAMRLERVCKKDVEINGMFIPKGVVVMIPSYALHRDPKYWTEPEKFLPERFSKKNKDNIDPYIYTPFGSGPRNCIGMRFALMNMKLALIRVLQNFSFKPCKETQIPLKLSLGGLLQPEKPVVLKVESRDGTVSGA
Chain of Nuclear receptor subfamily 1 group I member 2 (Rattus norvegicus) (Q9R1A7 whole entry, looked up): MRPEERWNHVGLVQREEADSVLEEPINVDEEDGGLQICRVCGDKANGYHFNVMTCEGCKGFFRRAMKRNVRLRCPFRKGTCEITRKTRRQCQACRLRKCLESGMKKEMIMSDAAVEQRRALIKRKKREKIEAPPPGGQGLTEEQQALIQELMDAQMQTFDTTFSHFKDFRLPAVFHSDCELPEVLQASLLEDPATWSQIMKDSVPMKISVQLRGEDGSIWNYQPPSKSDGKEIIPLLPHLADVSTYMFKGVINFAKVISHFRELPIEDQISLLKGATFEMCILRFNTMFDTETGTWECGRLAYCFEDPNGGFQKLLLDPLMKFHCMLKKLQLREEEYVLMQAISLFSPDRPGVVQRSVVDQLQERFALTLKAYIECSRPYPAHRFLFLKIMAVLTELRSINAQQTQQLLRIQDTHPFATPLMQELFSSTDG

CC(=O)OCC1=C(C(=O)O)N2C(=O)[C@@H](NC(=O)Cc3cccs3)[C@H]2SC1
inactive: Potency [1] | Potency [2] | Potency [3] | Potency [4] | Potency [5] | Potency [6] | max activation [7] -1.19% | Potency [8] | Potency [9] | Potency [10] | Potency [11] | Potency [12] | Potency [13]

Cc1cccc(O)c1C
inactive: Potency [1] | Potency [2] | Potency [3] | Potency [4] | Potency [5] | Potency [6] | Potency [9] | Potency [14] | Potency [12] | Potency [13]
70.5 µM (active) and inactive: Potency [10]
active: Potency [11] 46.1 µM

Cc1scc2c1N(C(=O)CN1CCN(C)CC1)c1ccccc1NC2=O
inactive: Potency [1] | Potency [2] | Potency [3] | Potency [4] | Potency [5] | Potency [6] | Potency [9] | Potency [10] | Potency [14] | Potency [11] | Potency [12]

CCCCCCCCCCCCc1ccccc1O
active: Potency [1] 47.9 µM and 30.6 µM | Potency [2] 60.3 µM and 54.5 µM | Potency [3] 53.8 µM and 54.5 µM | Potency [4] 60.3 µM and 68.6 µM | Potency [5] 60.3 µM and 48.6 µM | Potency [6] 6.03 µM | Potency [10] 1.57 µM and 3.17 µM | Potency [14] 7.01 µM and 11.2 µM | Potency [11] 35.1 µM and 31.7 µM | Potency [13] 31.3 µM and 63.3 µM
inactive: Potency [9] | Potency [12]

CC(C)(C)NCC(O)COc1ccccc1OCC1CCCO1 (centres undefined)
inactive: Potency [1] | Potency [2] | Potency [3] | Potency [4] | Potency [5] | Potency [6] | Potency [10] | Potency [14] | Potency [11] | Potency [12] | Potency [13]
active: Potency [9] 2.75 µM

c1cc(C(c2ccc(OCC3CO3)cc2)C(c2ccc(OCC3CO3)cc2)c2ccc(OCC3CO3)cc2)ccc1OCC1CO1 (centres undefined)
inactive: Potency [1] | Potency [2] | Potency [3] | Potency [5] | Potency [11] | Potency [12] | Potency [13]
active: Potency [4] 28.3 µM | Potency [6] 40 µM and 7.69 µM | Potency [10] 104 µM and 56.4 µM | Potency [14] 10.4 µM and 22.4 µM
46.5 µM (active) and inactive: Potency [9]

C=C(C)C1CC=C(C)C(OC(C)=O)C1 (centres undefined)
inactive: Potency [1] | Potency [2] | Potency [3] | Potency [4] | Potency [5] | Potency [6] | Potency [10] | Potency [14] | Potency [11] | Potency [12] | Potency [13]
28.1 µM (active) and inactive: Potency [9]

CCn1cc(C(=O)O)c(=O)c2cc(F)c(N3CCNC(C)C3)c(F)c21 (centres undefined)
inactive: Potency [1] | Potency [2] | Potency [3] | Potency [4] | Potency [5] | Potency [6] | max activation [7] -0.533% | Potency [8] | Potency [9] | Potency [14] | Potency [11] | Potency [13]

CCc1ccc(C(c2ccc(CC)cc2)C(Cl)Cl)cc1
active: Potency [6] 31.1 µM and 24.3 µM | Potency [10] 6.43 µM and 3.56 µM | Potency [14] 14.4 µM and 12.6 µM | Potency [11] 40.6 µM
inactive: Potency [1] | Potency [2] | Potency [3] | Potency [4] | Potency [5] | Potency [9] | Potency [12] | Potency [13]

O=C1CC2(CCCC2)CC(=O)N1CCCCN1CCN(c2ncccn2)CC1
54.5 µM (active) and inactive: Potency [3]
inactive: Potency [1] | Potency [2] | Potency [4] | Potency [5]

NC(Cc1ccc(Cl)cc1)C(=O)O (centres undefined)
inactive: activity change, negative = cytotoxicity [1] 6.84% [at 0.349 µM] | caspase activation [2] -0.871% [at 0.349 µM] | activity change, negative = cytotoxicity [3] 10.4% [at 0.349 µM] | caspase-3/7 activation [4] 1.39% [at 0.349 µM] | activity change, negative = cytotoxicity [5] -2.01% [at 0.349 µM] | activation [6] -5.94% [at 0.349 µM] | activity change, negative = inhibition [9] -0.77% [at 0.435 µM] | activity change, negative = inhibition [10] 18.5% [at 0.435 µM] | activity change, negative = inhibition [14] 6.61% [at 0.435 µM] | activity change, negative = inhibition [11] 10.8% [at 0.435 µM] | activity change, negative = inhibition [12] 10.3% [at 0.29 µM] | activity change, negative = inhibition [13] 0.0907% [at 0.435 µM]

CCCC(=O)c1ccccc1
inactive: Potency [1] | Potency [2] | Potency [3] | Potency [4] | Potency [5] | Potency [6] | Potency [10] | Potency [14] | Potency [11] | Potency [12] | Potency [13]
active: Potency [9] 31.7 µM

CC(=O)CC(C)=O
inactive: Potency [1] | Potency [2] | Potency [3] | Potency [4] | Potency [5] | Potency [9] | Potency [10] | Potency [14] | Potency [11] | Potency [12] | Potency [13]

CC1COC(=O)O1 (centres undefined)
inactive: Potency [1] | Potency [2] | Potency [3] | Potency [4] | Potency [5] | Potency [9] | Potency [10] | Potency [14] | Potency [11] | Potency [12] | Potency [13]
